Results on 20 molecules are retold here after paper PMC9911399, “Two distinct binding modes provide the RNA-binding protein RbFox with extraordinary sequence specificity”.

T1: RBFOX1 RRM (Homo sapiens, UniProt Q9NWB1 109-208)
T1 sequence: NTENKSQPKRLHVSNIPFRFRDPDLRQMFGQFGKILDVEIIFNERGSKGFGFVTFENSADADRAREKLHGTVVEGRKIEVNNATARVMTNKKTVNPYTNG

B1: AGCAGGG (DNA:RNA)
RNA: GGGAGACCGGAAUUCAGAUUGUCCAGCAGGGUUAAAUCCCGUCGUAGCCACCA
DNA 1: CAATCTGAATTCCGGTCTCCC
DNA 2: TGGTGGCTACGACGGGATT
B2: UGAGGUG (DNA:RNA)
RNA: B1 RNA with A25U, C27A, A28G, G30U
DNA 1: CAATCTGAATTCCGGTCTCCC
DNA 2: TGGTGGCTACGACGGGATT
B3: UCCGUAG (DNA:RNA)
RNA: B1 RNA with A25U, G26C, A28G, G29U, G30A
DNA 1: CAATCTGAATTCCGGTCTCCC
DNA 2: TGGTGGCTACGACGGGATT
B4: UGUAUGC (DNA:RNA)
RNA: B1 RNA with A25U, C27U, G29U, G31C
DNA 1: CAATCTGAATTCCGGTCTCCC
DNA 2: TGGTGGCTACGACGGGATT
B5: UGUAUUG (DNA:RNA)
RNA: B1 RNA with A25U, C27U, G29U, G30U
DNA 1: CAATCTGAATTCCGGTCTCCC
DNA 2: TGGTGGCTACGACGGGATT
B6: CGUAUGC (DNA:RNA)
RNA: B1 RNA with A25C, C27U, G29U, G31C
DNA 1: CAATCTGAATTCCGGTCTCCC
DNA 2: TGGTGGCTACGACGGGATT
B7: UUCUGCU (DNA:RNA)
RNA: B1 RNA with A25U, G26U, A28U, G30C, G31U
DNA 1: CAATCTGAATTCCGGTCTCCC
DNA 2: TGGTGGCTACGACGGGATT
B8: UGUAACC (DNA:RNA)
RNA: B1 RNA with A25U, C27U, G29A, G30C, G31C
DNA 1: CAATCTGAATTCCGGTCTCCC
DNA 2: TGGTGGCTACGACGGGATT
B9: AGGCGUG (DNA:RNA)
RNA: B1 RNA with C27G, A28C, G30U
DNA 1: CAATCTGAATTCCGGTCTCCC
DNA 2: TGGTGGCTACGACGGGATT
B10: ACCCAGU (DNA:RNA)
RNA: B1 RNA with G26C, A28C, G29A, G31U
DNA 1: CAATCTGAATTCCGGTCTCCC
DNA 2: TGGTGGCTACGACGGGATT
B11: GCAUGUC (DNA:RNA)
RNA: B1 RNA with A25G, G26C, C27A, A28U, G30U, G31C
DNA 1: CAATCTGAATTCCGGTCTCCC
DNA 2: TGGTGGCTACGACGGGATT
B12: GCGCAUG (DNA:RNA)
RNA: B1 RNA with A25G, G26C, C27G, A28C, G29A, G30U
DNA 1: CAATCTGAATTCCGGTCTCCC
DNA 2: TGGTGGCTACGACGGGATT
B13: GCGCGCA (DNA:RNA)
RNA: B1 RNA with A25G, G26C, C27G, A28C, G30C, G31A
DNA 1: CAATCTGAATTCCGGTCTCCC
DNA 2: TGGTGGCTACGACGGGATT
B14: GCAUGUG (DNA:RNA)
RNA: B1 RNA with A25G, G26C, C27A, A28U, G30U
DNA 1: CAATCTGAATTCCGGTCTCCC
DNA 2: TGGTGGCTACGACGGGATT
B15: GUCCGUC (DNA:RNA)
RNA: B1 RNA with A25G, G26U, A28C, G30U, G31C
DNA 1: CAATCTGAATTCCGGTCTCCC
DNA 2: TGGTGGCTACGACGGGATT
B16: AUGUGUG (DNA:RNA)
RNA: B1 RNA with G26U, C27G, A28U, G30U
DNA 1: CAATCTGAATTCCGGTCTCCC
DNA 2: TGGTGGCTACGACGGGATT
B17: GCACAUG (DNA:RNA)
RNA: B1 RNA with A25G, G26C, C27A, A28C, G29A, G30U
DNA 1: CAATCTGAATTCCGGTCTCCC
DNA 2: TGGTGGCTACGACGGGATT
B18: GCAUAUG (DNA:RNA)
RNA: B1 RNA with A25G, G26C, C27A, A28U, G29A, G30U
DNA 1: CAATCTGAATTCCGGTCTCCC
DNA 2: TGGTGGCTACGACGGGATT
B19: GCGCAUC (DNA:RNA)
RNA: GGGAGACCGGAAUUCAGAUUGUCCGCGCAUCUUAAAUCCCGUCGUAGCCACCA
DNA 1: CAATCTGAATTCCGGTCTCCC
DNA 2: TGGTGGCTACGACGGGATT
B20: CAAUGUA (DNA:RNA)
RNA: B1 RNA with A25C, G26A, C27A, A28U, G30U, G31A
DNA 1: CAATCTGAATTCCGGTCTCCC
DNA 2: TGGTGGCTACGACGGGATT

Numbering of substitutions follows the chain as printed; changes in the protein carry UniProt numbers. In all, about 16,000 sequences were measured (“ka relative to ugcaugu”: median about 0.0091, highest 2% from about 0.032 on). For the sample, the highest values were picked, then their nearest neighbours and some sequences at random.

In this assay the target is T1, RBFOX1 RRM. Kind of assay: EMSA; HiTS-Eq, 1 nM pool, 10 min; buffer printed only for the single-RNA assays: 10 mM Tris pH 7.5, 150 mM NaCl, 3.4 mM EDTA, 0.001% NP-40, 30 C. The note with it: tags: His6 N-terminal (pET28a); label: 5' 32P. The method, boiled down:
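Purified RbFox RRM, wild type or mutant, was incubated for 10 min in 50 µL with 1 nM of a 5′-radiolabelled RNA pool carrying 7 randomized nucleotides, whose flanks were annealed to DNA oligonucleotides, over a series of increasing protein concentrations. Unbound RNA was resolved on 8% native PAGE, cut out, reverse-transcribed, barcoded by PCR and sequenced on an Illumina HiSeq 2500. Relative association constants were derived from changes in read counts for each RNA species versus the control reaction and normalised to the cognate motif.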
B1: the binding signal was 0.0126 KA relative to UGCAUGU.
For B2 the value was 0.0201 KA relative to UGCAUGU.
Turning to B3, the binding signal was 0.00757 KA relative to UGCAUGU.
With B4, the binding signal was 0.0374 KA relative to UGCAUGU.
Turning to B5, the binding signal is 0.0262 KA relative to UGCAUGU.
For B6 the value was 0.014 KA relative to UGCAUGU; for B7, 0.0203 KA relative to UGCAUGU; for B8, 0.00753 KA relative to UGCAUGU.
As to B9, the binding signal was 0.0157 KA relative to UGCAUGU.
As to B10, the binding signal is 0.00233 KA relative to UGCAUGU.
The same measure for B11: 0.689 KA relative to UGCAUGU.
Consider B12, for which the binding signal was 0.843 KA relative to UGCAUGU.
Consider B13, for which the binding signal was 0.0238 KA relative to UGCAUGU.
With B14, the binding signal is 0.8 KA relative to UGCAUGU.
For B15, the binding signal is 0.0149 KA relative to UGCAUGU.
The same measure for B16: 0.0208 KA relative to UGCAUGU.
Regarding B17, the binding signal was 0.0141 KA relative to UGCAUGU.
On to B18, for which the binding signal was 0.00982 KA relative to UGCAUGU.
As to B19, the binding signal is 0.0246 KA relative to UGCAUGU.
On to B20, for which the binding signal is 0.00174 KA relative to UGCAUGU.
